Source: the supplement of paper PMC3334620
The full ranking holds about 33,000 sequences; the median of “E-score (-0.5 to 0.5)” is about -0.0034, and the highest 2% start at about 0.25. What follows is part of a selection rich in the highest values, with near analogues and random picks from the rest.

Each sequence was assayed against T1, Yap3 (UniProt P38749) (assay: PBM E-score (8-mer binding enrichment) (E-score (-0.5 to 0.5)); higher = stronger / more preferred TF binding). Settings: protein concentration: 100 nM; construct: GST-full length.
T1 sequence: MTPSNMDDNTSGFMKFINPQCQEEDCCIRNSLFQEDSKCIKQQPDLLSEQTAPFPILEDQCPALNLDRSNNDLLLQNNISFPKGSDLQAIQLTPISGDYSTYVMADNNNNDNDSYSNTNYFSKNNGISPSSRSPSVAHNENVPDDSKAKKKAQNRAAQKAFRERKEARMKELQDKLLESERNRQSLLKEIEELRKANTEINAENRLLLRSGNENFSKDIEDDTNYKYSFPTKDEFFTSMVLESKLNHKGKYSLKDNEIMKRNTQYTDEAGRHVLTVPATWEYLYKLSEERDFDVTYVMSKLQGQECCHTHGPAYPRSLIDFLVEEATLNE
Experimental: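 Universal 'all 10-mer' protein binding microarrays (Agilent AMADID 015681) probed with GST-tagged S. cerevisiae TFs (full-length or DBD) made by in vitro transcription/translation (PURExpress), about 100-200 nM. Bound TF was detected with fluorescent anti-GST. Each ungapped 8-mer (which stands for itself and its reverse complement) is scored by the PBM enrichment score (E-score), a modified Wilcoxon-Mann-Whitney statistic from -0.5 to +0.5, computed with the Universal PBM Analysis Suite. Scale: above 0.35 generally sequence-specific binding.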

Sequence	PBM E-score
GATAGATA	0.0286
CCCCGCCA	0.0511
CTTATATC	0.218
CTGTTCAA	0.0116
ATAAATAA	0.307
TAATGTAA	0.312
TAGTAAGA	0.227
CAAATGAA	0.14
ACTATTAT	0.123
ACAAAACC	0.272
ATTATGCC	0.119
ATTATTTA	0.289
CACTATAA	-0.00697
TCCTACAA	0.0495
TCCTGTCA	-0.0145
GTCCCGGA	-0.103
CGCAATAG	0.105
GTGCTTTA	0.121
CCATCTTA	0.00932
TATATGGA	0.108
AAATAGAA	0.0373
CACGCCAA	-0.0782
GAACCCAC	0.028
AATTACTG	0.218
AAAATATG	0.256

Sequence	PBM E-score
GTATAAAA	0.287
CCGTGAAG	-0.167
CAATATTG	0.213
AATGAGAC	-0.0964
GGCGACAA	-0.181
AAAGACAA	0.261
CCAATGCC	-0.162
ATCGTATG	0.0469
ATTGAAAT	0.263
AGAACAAG	0.205
ATTAACAC	0.273
CGCGCTGA	0.0303
CCCACACA	-0.0183
GGACATGA	-0.0945
ATAAACAC	0.1
ACTTATAT	0.29
AAGGAAAA	0.156
AAAATTAC	0.273
ATTACTTA	0.257
AAATTACT	0.304
AAAATAAG	0.271
CAAATAAG	-0.0581
ACTCTGCC	-0.104
AATTTATA	0.294
CGCTAATA	0.0177

Sequence	PBM E-score
ACTACGAA	0.099
GCTGAAAC	-0.0804
CGTAATCC	0.285
CAAGCTAG	-0.0475
AACGGATA	0.255
TAACTAAA	0.165
AAACATAA	0.202
CGCGATTC	0.198
GTACAAAA	0.233
CTCGTAAC	0.177
GATGACAC	0.132
ACGTGCTC	-0.0391
AAGAACGA	0.142
CATTACTC	0.221
ACGCGTTG	-0.027
TAGATGAA	0.082
GTCCCTTA	0.179
CTAAAGAA	0.0205
ATAATTCC	0.163
ATGTACCA	-0.0322
ACGCTGAA	-0.00885
ATTAGTGA	0.179
CATTAGTC	0.0988
ACACATAG	-0.0796
ACCACTGC	-0.048

Sequence	PBM E-score
TTACGGAA	0.266
AAATAATG	0.24
CTTCGTAA	0.141
CTGTAACA	-0.0647
TTCTGAAA	0.145
TCGGTTAA	0.168
ATTACGTC	0.33
GGGATTGA	-0.173
AGATCTAT	-0.115
ATGAATGC	0.0737
GATGAGTA	0.181
ACATTACG	0.286
TATTGACA	0.0463
ACTAAGAT	0.255
GGCCTTAC	-0.144
AGCACGCC	-0.157
CCGCGCGA	0.0991
ACCTAATC	0.245
CTAATTCA	0.112
ATGACTAC	0.0437
ACATAACT	0.192
GGAGAAGA	-0.148
AAATTACG	0.172
TCCGGTCA	0.00023
AGCTTGAC	-0.0896

Sequence	PBM E-score
GGAGCCTA	-0.0407
CATTAATG	0.212
CACGAACA	0.192
ATTATGTA	0.267
ACAATTCT	0.0509
AATCAACC	-0.0555
AATTTTAA	0.212
CGTAATGC	0.203
CGTGCACC	-0.0988
ACGACCTG	-0.18
GTACTTCA	0.287
CATCAACA	0.255
AATATGTA	0.222
AATTGGTA	0.158
CTATACTA	0.16
CAATATAG	0.218
AAGAGAGG	-0.163
AGAAGATC	-0.0464
CGACCCAG	-0.23
CCAGCAGA	-0.17
AAACAAAA	0.185
CACTAACA	0.162
CACATACA	-0.0173
CGAAGGTA	0.00763
AGGAATAA	0.156

Sequence	PBM E-score
AGCACGTG	0.127
GTCAGTTA	0.113
AAATCCAC	0.0662
AATAATGC	0.216
CGTAATAA	0.29
GCCCGTAC	-0.155
ATAGTTAA	0.114
GGCACTAA	0.107
AATTATGT	0.164
GTATCATA	0.276
GATTAAGA	0.193
CTTACAAA	0.19
CGTTTTAA	0.126
AATTTTAC	0.258
CTAGAGAG	-0.139
CCGTAATA	0.201
AATATTCC	0.281
GCCAAGAC	-0.195
GAACGGAA	0.0365
CATTCAAC	-0.065
CTTAGTAC	0.0262
CATACACC	0.0314
GTGCAGCA	-0.204
ATATACAC	0.171
GCATACGA	-0.062

Sequence	PBM E-score
CTTATATA	0.315
CGTGGTCA	-0.112
GATAACAA	0.0894
CTACTGCC	-0.0886
CCCCATCC	-0.233
AATTATCA	0.288
AAAAAAAC	0.151
AGTAACGA	-0.0656
ATTGTCCG	0.216
ATACGTAC	0.0322
GCAGATCC	0.0102
GCCGTATA	0.141
GGGTAAAC	0.0445
ATGCGCAC	0.0993
ATACATAT	0.286
ATAGGGCC	-0.174
ATAATAAT	0.26
ATGCATTC	0.0938
AAATGAGT	0.23
GTATTTTA	0.0831
ACGCACCC	-0.243
CAGCACAC	-0.173
ACGAGGCT	0.117
CACTGAAA	0.0595
ACTCACCA	-0.0571

Sequence	PBM E-score
AAGTATCA	0.052
CCGCGCGG	0.293
CCGCGGCA	0.135
ATAAGCAA	0.137
AGACTGTC	-0.163
AAGAGCAC	-0.0358
ATTATAAG	0.0886
ACCTTATC	0.0868
CGACGTAA	0.19
GATGAATA	0.242
AAAGTATA	0.235
AAAATCTA	0.0549
TCGCGCCA	-0.0451
GCAATTTA	0.139
ACTCTAAG	-0.0616
AACATCTC	0.08
ACAATCCA	0.287
AATAAGAT	0.075
CGTTGATC	0.0509
ATGATTAA	0.274
ACCTCTGG	-0.158
ATCCTCTC	-0.0398
ACTATTAG	0.136
AATATTAA	0.346
CCTGATTA	0.18

Sequence	PBM E-score
ATACCTAA	0.273
GAGGGATC	-0.253
AAATATTT	0.249
ACAGACAA	0.285
CTAATCTA	0.00845
CCACCAGC	-0.0909
CATAGCAC	0.0592
CATTATCG	0.129
AGTTGAAC	0.00888
GAACATAA	0.134
AACTTATT	0.21
CGTAGATA	0.0847
ACATTGCC	-0.0211
GTTGTTAA	0.298
CGTAGCTA	-0.05
CCAATTAA	0.0782
GCTGGCTA	-0.196
ATACATAA	0.285
AAATTTAC	0.219
ATAGATTG	0.119
GACTGAGC	-0.255
AATCGAAA	0.0602
CATAGTAA	0.198
TGACGTAA	0.368
ATCGGAAA	0.112

Sequence	PBM E-score
CCACTAGC	-0.158
AATTCACA	0.238
AGTTTCGG	0.0851
GCTTGGAC	-0.0766
ATTTTACC	0.297
CAAGGATG	-0.0177
GCAAGTCC	-0.203
CCAATTGA	0.0344
GATGACAA	0.264
AAAGATCT	-0.0503
CGTACCAA	0.21
GTAAAATA	0.117
AGGTATAA	0.0868
ACAATATA	0.302
ATATACTA	0.306
ATGCATTA	0.333
CGAGCTGA	0.081
CAAATCTC	0.0919
ACTACTAT	0.255
GAGATACA	0.167
AAGAATCC	-0.111
CACTAATA	0.225
CTAAGTCA	0.024
ATTAGTCA	0.42
GAAACTAA	0.00343

Sequence	PBM E-score
ACCATATG	0.122
ATTTTTTA	0.255
AGCATGAC	-0.037
GATTCACA	0.00517
GCTTCTCA	-0.0894
CAAATGGA	-0.0854
GTTATAGA	0.0873
ATTTGTTC	0.321
CTGAGAAA	0.0446
ATTTTACG	0.309
GTGCACTA	0.0636
CGCTAACA	0.118
AATGTGAC	0.145
GACAAAAA	0.315
GACAGCTA	-0.119
ATATTGAC	0.069
ATAATATA	0.307
GTCCGTTA	0.107
ATTTTTAG	-0.0279
AGACAATA	0.339
AATCGCGA	0.255
ATTAACTC	0.193
ATTTGACG	0.138
GGACGTAA	-0.0155
GTTCGTAA	0.192

Sequence	PBM E-score
ATCGGGCG	-0.21
ATACGTCA	0.0839
GATTATTA	0.198
AACGATAT	0.269
AAATTAGA	0.201
ATTTTAAC	0.149
ATGTAAGG	0.129
AAGGACAC	-0.0338
AATTAATG	0.29
CCGCGCTA	0.137
ATCCAAAG	0.165
TCTCAGCA	0.0139
CCACTTAC	0.257
CCGCAAAA	0.076
GTCCTAAC	-0.0915
GATTACTA	0.225
ATACCCAG	-0.0813
CTTATCAC	-0.0604
AAATTAAC	0.136
AATAGTTG	0.267
AGTGAAGG	0.0123
ATTATGCA	0.0948
ACCAGGAG	-0.207
GTAATATA	0.354
ACTGACCG	-0.0919

Sequence	PBM E-score
AGTATAAA	0.304
ACGCACGT	-0.206
AATAAATG	0.216
CGGGTGGC	-0.289
ACACGGAA	0.0309
ACGCGTAA	0.0957
CTTTACGA	-0.0493
GAAAACTA	0.16
GTTTAAAA	0.0984
CATATTAA	0.299
CACAACTG	-0.0612
ACCACTCG	0.0759
GAATAGAA	0.125
GACGAAAA	0.264
AATATTTC	0.154
CTCGAGAC	0.124
ATTACCGG	-0.0144
CATTATTA	0.334
ATAAATTG	0.312
ATTAAACG	0.215
AAAGTACA	0.27
AATCCGGC	0.0559
CGAGTACG	-0.147
ATGCCGTC	-0.0725
ACAGGTCG	-0.0506

Sequence	PBM E-score
AGGGGTTG	-0.134
GAGAAGCA	-0.118
AAGTATAA	0.249
GCCTAATA	0.0577
ACAAATAG	0.202
CTCGCTGC	-0.0528
AGTGCTCG	-0.11
CTGCCCAA	-0.122
GGAAAAAC	0.3
CCTCAAGG	-0.145
CGTATCGC	0.0192
TCACTAAA	0.121
ATACAAAT	0.173
GAAAAACC	0.136
CACCTCTA	0.158
CGCTGTCA	-0.151
ATAAGAAA	0.207
AGAAATTC	0.0349
AATGATTA	0.325
